In PubChem BioAssay AID2629 (Broad Institute, 2010):
In all, about 320,000 compounds went through this assay and about 1,900 (0.59%) were called active. For the sample, actives were picked, then their nearest neighbours and some compounds at random. A number with no mark means an inactive call. No stated cut-off is given here; in the data, active means inhibition mostly above about 10% (no sharp cut-off); inactive means mostly below about 6.7%.

These compounds were tested against Protein LANA1 (Human herpesvirus 8 type P (isolate GK18)) (UniProt Q9QR71) (assay: blockers of LANA interaction with H2A/H2B – biochemical, FP readout, HTS, primary screen (AID 2629)). Details: cell-free LANA-H2A/H2B peptide, fluorescence polarization, hits give high values, concentration not given here.
Chain of Protein LANA1 (Human herpesvirus 8 type P (isolate GK18)) (Q9QR71 whole entry, looked up): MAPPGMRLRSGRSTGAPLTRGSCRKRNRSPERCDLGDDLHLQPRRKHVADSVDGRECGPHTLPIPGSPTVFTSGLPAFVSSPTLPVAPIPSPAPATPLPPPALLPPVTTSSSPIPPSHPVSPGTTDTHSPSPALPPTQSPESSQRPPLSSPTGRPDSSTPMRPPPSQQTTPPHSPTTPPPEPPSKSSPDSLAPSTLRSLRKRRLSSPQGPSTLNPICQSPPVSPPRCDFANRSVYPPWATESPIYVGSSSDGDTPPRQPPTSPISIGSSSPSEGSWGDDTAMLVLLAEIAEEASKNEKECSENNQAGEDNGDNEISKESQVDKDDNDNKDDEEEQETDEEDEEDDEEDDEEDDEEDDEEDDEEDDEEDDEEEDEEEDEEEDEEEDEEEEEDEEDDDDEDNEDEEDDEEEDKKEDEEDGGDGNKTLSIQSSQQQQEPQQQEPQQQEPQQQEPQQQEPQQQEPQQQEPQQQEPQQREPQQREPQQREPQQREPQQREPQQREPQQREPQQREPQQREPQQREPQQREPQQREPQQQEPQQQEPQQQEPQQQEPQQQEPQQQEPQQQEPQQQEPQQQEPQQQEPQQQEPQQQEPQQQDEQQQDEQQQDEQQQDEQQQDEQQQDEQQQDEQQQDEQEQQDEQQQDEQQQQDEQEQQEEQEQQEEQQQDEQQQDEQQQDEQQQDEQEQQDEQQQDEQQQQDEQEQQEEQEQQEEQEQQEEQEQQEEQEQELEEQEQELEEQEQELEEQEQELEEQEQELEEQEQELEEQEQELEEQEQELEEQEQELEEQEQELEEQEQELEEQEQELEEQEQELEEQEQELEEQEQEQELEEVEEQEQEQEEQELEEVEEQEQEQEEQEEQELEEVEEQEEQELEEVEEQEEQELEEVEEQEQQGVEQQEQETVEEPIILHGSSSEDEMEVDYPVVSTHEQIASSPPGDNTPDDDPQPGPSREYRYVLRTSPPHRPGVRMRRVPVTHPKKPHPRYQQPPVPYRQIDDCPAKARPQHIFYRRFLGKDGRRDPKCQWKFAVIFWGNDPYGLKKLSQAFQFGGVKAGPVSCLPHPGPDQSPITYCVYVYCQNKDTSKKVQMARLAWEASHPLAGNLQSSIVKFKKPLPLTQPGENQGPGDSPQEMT

First: O=C1COc2ccc(C(=O)COC(=O)C3CC(O)CN3S(=O)(=O)c3ccc(Cl)cc3)cc2N1 (centres undefined)
Second: COc1ccccc1NC(=O)C1CCCN1S(=O)(=O)c1ccc(Cl)cc1 (centres undefined)
The inhibition of the first is lower: -4.73% for the first, -0.219% for the second.

Compared with `COc1ccc2c(C)cc3nnnn3c2c1`, `CCc1c(C)nc2ncnn2c1N1CCC(C(=O)NCc2ccc3c(c2)OCO3)CC1` is lower in inhibition: 6.55% for the first, 0.84% for the second.

Compared with `CC(C)CC(=O)Nc1cc(C(F)(F)F)ccc1N1CCOCC1`, `O=C(CN1C(=O)NC2(CCCC2)C1=O)Nc1cc(C(F)(F)F)ccc1N1CCOCC1` is lower in inhibition: 3.7% for the first, -2.08% for the second.

Going from `Cc1cc(Nc2cc(N3CCN(C)CC3)nc(Sc3ccc(NC(=O)C4CC4)cc3)n2)n[nH]1` to `Cc1cc(=O)n2nc(N3CCCC(C(=O)N4CCN(C)CC4)C3)sc2n1` (centres undefined), the inhibition falls from 1.71% to 0.763%.

First: CN(c1ccccc1)S(=O)(=O)c1ccc(Cl)c(C(=O)OCC(=O)NCc2ccco2)c1
Second: CN(c1ccccc1)S(=O)(=O)c1ccc(Cl)c(C(=O)OCC(N)=O)c1
The inhibition of the first is lower: -3.84% for the first, -3.79% for the second.

First: Cc1ccc(S(=O)(=O)N(CC(O)CN2CCCCC2)c2cccc([N+](=O)[O-])c2)cc1 (centres undefined)
Second: O=C(CN1CCCCCC1)Nc1ccc(S(=O)(=O)N2CCCCC2)cc1
The inhibition of the first is lower: 7.02% for the first, 7.61% for the second.

First: O=C(CSc1nnc(-c2ccccc2O)o1)NC1CCCCC1
Second: CCn1c(SCC(=O)NC2CCCC2)nnc1-c1ccoc1C
The inhibition of the first is higher: 3.2% for the first, -2.52% for the second.

Compared with `CCCCSCCCNC(=O)C1CCC(CNS(=O)(=O)c2ccc(NC(C)=O)cc2)CC1` (centres undefined), `COC(=O)CNS(=O)(=O)c1ccc(Cc2ccc(S(=O)(=O)NCC(=O)OC)cc2)cc1` is higher in inhibition: -3.44% for the first, 5.82% for the second.

First: CCSC1=NCCN1C(=O)c1ccc(S(=O)(=O)N(CC)CC)cc1
Second: O=C(CN1C(=O)CCC1=O)Nc1ccc(S(=O)(=O)N2CCOCC2)cc1
The inhibition of the first is higher: 10.9% for the first, 1.75% for the second.

`COC(=O)C1=C(C)NC2=C(C(=O)c3ccccc32)C1c1ccc(-c2ccc(C(=O)O)cc2)o1` (centres undefined) was tested, and the inhibition was 3.17%.

For `NNC(=O)C1CC(O)CN1S(=O)(=O)c1ccc(Cl)cc1` (centres undefined), the inhibition was 18% (active).
`O=C(Cn1nnc2ccccc2c1=O)Nc1cc(C(F)(F)F)ccc1N1CCOCC1` was tested, and the inhibition was 15.8% (active).
In the case of `Cc1occc1-c1nnc(SCC(=O)NC2CCCCC2)o1`, the inhibition is reported as 14.3% (active).
In the case of `CCCC1C(c2ccccc2)C(C#N)(C#N)C2(C#N)CC1(N)NC2=O` (centres undefined), the inhibition is reported as 182% (active).
With `O=C(CN1CCN(c2cccc(Cl)c2)CC1)Nc1ccc(S(=O)(=O)N2CCOCC2)cc1` the inhibition was 145% (active).
